RGS16-Gao – modulates binding between human RGS16 and Galphao. hit rate 0.38% among 220,000. AID 1441. bead-based flow cytometry RGS16-Galphao binding, fluorescence; actives lie on both sides. O15492+P09471. binding response (% of control), % at 10 µM;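 also: Galphao activated by GDP with aluminum fluoride before binding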
Target sequence (O15492 whole entry, looked up): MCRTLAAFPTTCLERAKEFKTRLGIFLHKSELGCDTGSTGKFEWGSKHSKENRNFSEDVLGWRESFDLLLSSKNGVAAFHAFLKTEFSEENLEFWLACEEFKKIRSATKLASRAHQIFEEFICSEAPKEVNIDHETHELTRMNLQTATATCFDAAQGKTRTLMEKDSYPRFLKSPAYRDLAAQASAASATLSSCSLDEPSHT
Target sequence (P09471 whole entry, looked up): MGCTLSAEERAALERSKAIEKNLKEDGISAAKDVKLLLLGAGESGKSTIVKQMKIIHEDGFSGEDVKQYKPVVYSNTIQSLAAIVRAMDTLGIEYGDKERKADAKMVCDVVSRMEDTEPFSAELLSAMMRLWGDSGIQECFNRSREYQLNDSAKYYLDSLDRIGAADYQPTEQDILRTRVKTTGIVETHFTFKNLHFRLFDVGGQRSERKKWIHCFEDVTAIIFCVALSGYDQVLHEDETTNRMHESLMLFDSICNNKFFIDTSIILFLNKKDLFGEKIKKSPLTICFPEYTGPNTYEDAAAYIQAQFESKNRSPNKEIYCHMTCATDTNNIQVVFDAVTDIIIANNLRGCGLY
RGS4-Gao reg – modulates binding of RGS4 to human Galphao; P09471; Multiplexed bead flow cytometry; actives lie on both sides; binding response (% of control), % at 10 µM; hit rate 0.33% among 220,000; in the data active = binding response below about 49% or above about 150%; inactive = in between;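 also: fluorescent Galphao activated with aluminum fluoride binding bead-coupled RGS4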
Target sequence (P09471 whole entry, looked up): as above
RGS7-Gao – human RGS7-Galphao interaction regulation | binding response (% of control), % at 10 µM | AID 1439 | Multiplexed bead flow cytometry, RGS7-Galphao binding; actives lie on both sides | P09471 | hit rate 0.35% among 220,000; in the data active = binding response below about 49% or above about 150%; inconclusive = no clear call, values can overlap the other calls; inactive = in between;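 also: fluorescent Galphao held in activated GDP-AlF4 state binding bead-coupled RGS7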
Avidin fluor – compound fluoresces at 488/530 nm on avidin beads. AID 1775. hit rate 0.38% among 220,000. compound fluorescence 488/530 nm, flow cytometry; active compounds read high. fluorescence (KMESF) at 10 µM; in the data active = fluorescence above about 47
RGS8-Gao – regulators of human RGS8-Galphao interaction; multiplexed bead flow cytometry, RGS8-Galphao binding; actives lie on both sides; response (percent of control binding), % at 10 µM; hit rate 0.34% among 220,000; AID 1423; in the data active = response below about 60% or above about 140%; inactive = in between;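 also: Galphao activated as the GDP aluminium fluoride complex binding bead-coupled RGS8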
GSH bead fluor – compound fluoresces at 488/530 nm on GSH beads; GSH beads flow cytometry, compound fluorescence 488/530 nm; active compounds read high; hit rate 0.25% among 190,000; fluorescence (KMESF) at 10 µM; in the data active = fluorescence above about 89;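 also: glutathione beads carrying GST-tagged Bcl family fusion proteins plus one bare bead set; values are compound well signal with DMSO vehicle wells as background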
RGS4-Gao HTS – modulates binding between human RGS4 and Galphao | multiplexed bead flow cytometry, RGS–Galpha-o binding | shares compounds with RGS16-Gao | hit rate 99% among 1,600 | RGS4–Galpha-o binding response, % at 10 µM;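 also: fluorescently labeled Galpha-o bound to GDP with aluminium fluoride binding biotinylated RGS beads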
Biotin-avidin – biotin-avidin bead binding disruption counter-screen | shares compounds with RGS16-Gao | streptavidin beads, fluorescein-biotin binding, flow cytometry | inhibition, % at 10 µM | 1,700 tested, under 10 active | AID 1783;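 active = inhibition above 50%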;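 also: median green fluorescence of gated singlet beads compared with DMSO control wells; 0% = DMSO wells and 100% = complete loss of bead fluorescence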
RGS8-Gao single – confirmation of regulators of human RGS8-Galphao interaction; hit rate 3% among 1,700; shares compounds with RGS16-Gao; AID 1836; binding response (% of control), % at 10 µM; bead-based flow cytometry RGS8-Galphao binding, fluorescence; actives lie on both sides; in the data active = binding response below about 72% or above about 130%; inactive = in between;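 also: Galphao activated as GDP AlF4 complex before binding bead RGS8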
RGS7-Gao single – RGS7-Galphao interaction regulation, single point confirmation | hit rate 7.8% among 1,700 | bead-based flow cytometry RGS7-Galphao binding; actives lie on both sides | response (percent of control binding), % at 10 µM | shares compounds with RGS16-Gao; in the data active = response below about 75% or above about 130%; inactive = in between;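 also: fluorescent Galphao activated with GDP and aluminum fluoride binding bead-coupled RGS7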
RGS16-Gao conf – RGS16-Galphao interaction regulation, single point confirmation; AID 1838; response (% of control binding), % at 10 µM; hit rate 4% among 1,700; bead-based flow cytometry, RGS16-Galphao binding; actives lie on both sides; shares compounds with RGS16-Gao; in the data active = response below about 74% or above about 130%; inactive = in between;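 also: Galphao activated as the GDP aluminium fluoride complex binding bead-coupled RGS16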
RGS4-Gao confirm – confirmation of regulators of human RGS4-Galphao interaction; shares compounds with RGS16-Gao; RGS4-Galphao binding, multiplexed bead flow cytometry; actives lie on both sides; binding response (% of control), % at 10 µM; hit rate 4% among 1,700; AID 1840; in the data active = binding response below about 74% or above about 130%; inactive = in between
RGS19-Gao single – confirmation of regulators of human RGS19-Galphao interaction | bead-based flow cytometry RGS19-Galphao binding; actives lie on both sides | response (percent of control binding), % at 10 µM | hit rate 5% among 1,700 | AID 1841 | shares compounds with RGS16-Gao; in the data active = response below about 50% or above about 160%; inactive = in between;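 also: 100% = no compound control and 0% = blank background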
An asterisk follows results filed as active; u = inconclusive; x = not tested or not shown; [ ] = remark or other dose. Sampled rows, rich in hits. Any-hit rate of the full collection: about 1.2%. Unless noted, no rule for the calls is given here.

SMILES	RGS16-Gao	RGS4-Gao reg	RGS7-Gao	Avidin fluor	RGS8-Gao	GSH bead fluor	Biotin-avidin	RGS8-Gao single	RGS7-Gao single	RGS16-Gao conf	RGS4-Gao confirm	RGS19-Gao single	others
CS(=O)(=O)N1CCC(Oc2ccccc2C(=O)NC(C2CC2)C2CC2)CC1	116	103	101	9	105	23	x	x	x	x	x	x
Cc1ccc(Cl)c(OC(=O)Cn2cnc3c2c(=O)n(C)c(=O)n3C)c1	87	88	101	9	95	11	x	x	x	x	x	x
CCCCc1c(C)nc2ccc(C(=O)OCC)cc2c1Cl	100	101	98	10	99	12	x	x	x	x	x	x
Cc1ccc(NC(=O)c2ccc(CNc3c(N4CCC(C)CC4)c(=O)c3=O)cc2)cc1	106	100	u	7	103	x	x	x	x	x	x	x
CSC(=S)N(C)C1CCS(=O)(=O)C1 (stereo unspecified)	25*	87	86	3	67	13	0	107	105	94	102	54	RGS4-Gao HTS=87*
COc1ccccc1-n1c(SCC(=O)N2CCCC2)nnc1-c1ccccc1	112	111	u	8	109	x	x	x	x	x	x	x
Cc1nn(C(=O)c2c(-c3ccccc3)noc2C)c(C)c1N=Nc1cc(C(F)(F)F)cc(C(F)(F)F)c1	98	104	u	x	102	x	x	x	x	x	x	x
COc1ccc(-c2cc(C(F)(F)F)nc(SCC(=O)N(C)Cc3cn(C)nc3C)n2)cc1OC	0.0*	78	75	4	64	6	1	108	104	107	102	99	RGS4-Gao HTS=78*
O=C(N=Nc1c(O)[nH]c2ccc(Br)cc12)c1cc(-c2cccc3ccccc23)n[nH]1	8.3*	89	83	9	67	9	-1	93	90	98	96	123	RGS4-Gao HTS=89*
O=C(Cc1cccs1)Nc1cccc(-c2ccc3nncn3n2)c1	105	100	101	12	102	9	x	x	x	x	x	x
Cc1ccc(S(=O)(=O)NCC2CCC(C(=O)NCc3ccc4c(c3)OCO4)CC2)cc1 (stereo unspecified)	150	137	x	x	x	30	1	99	90	97	100	98
CCCS(=O)(=O)N1CCCC(C(=O)NCCCN2CCN(c3cccc(Cl)c3)CC2)C1 (stereo unspecified)	668	295*[activator]	234*[activator]	150*	146*[activator]	29	1	97	92	90	92	59
O=C(NCCN1CCN(c2cccc(Cl)c2)CC1)C1CCCN(S(=O)(=O)c2cnc[nH]2)C1 (stereo unspecified)	203	116	114	5	142*[activator]	15	x	x	x	x	x	x	RGS4-Gao HTS=116*
CC(C)OC(=O)c1c(NC(=O)Cn2cnc([N+](=O)[O-])n2)sc2c1CCCC2	x	x	x	x	x	18	0	98	106	96	97	106
CCOC(=O)C1CCN(S(=O)(=O)Cc2ccccc2)CC1	104	101	101	36	102	23	x	x	x	x	x	x
COc1ccc(C2=NN(C(=S)Nc3ccccc3)C(c3ccccc3)C2)cc1 (stereo unspecified)	385*[activator]	117	118	12	134	11	0	106	102	109	105	118	RGS4-Gao HTS=117*
COCCCN1CN(Cc2ccccc2)CNC1=S	-3.3*	79	83	6	72	15	0	99	100	101	99	94	RGS4-Gao HTS=79*
CC(CCOC1=NS(=O)(=O)c2ccccc21)NC(=O)C(=O)Nc1ccccc1 (stereo unspecified)	42	23*	u	0	61	x	2	131*[activator]	556*[activator]	286*[activator]	466*[activator]	211*[activator]
O=C(Nc1cccc(F)c1)C1CCN(C(=O)c2ccc(Cl)cc2)CC1	18*	74	83	2	70	7	-2	100	98	98	98	108	RGS4-Gao HTS=74*
CCN(C(=O)COC(=O)c1cccc(NS(=O)(=O)c2ccc(F)c(F)c2)c1)C1CCS(=O)(=O)C1 (stereo unspecified)	101	103	107	14	104	76	x	x	x	x	x	x
Fc1cccc(Cl)c1/C=N/n1c(-c2cccnc2)n[nH]c1=S	1	88	88	6	59*	10	-3	93	113	87	95	87	RGS4-Gao HTS=88*
O=C(CCC1CCCCC1)Nc1ccc(C(=O)c2ccncc2)cc1	97	99	103	8	101	17	x	x	x	x	x	x
CCCC(N)CCCCCC(=O)O (stereo unspecified)	333*[activator]	129	120	14	123	25	-2	99	98	98	101	93	RGS4-Gao HTS=129*
CC(=O)Nc1ccccc1C(=O)C(=O)Nc1ccc(C)c(C)c1	251*[activator]	110	109	16	127	6	-1	100	107	104	105	88	RGS4-Gao HTS=110*
Cc1ccc(Nc2c(-c3ccc(N(C)C)cc3)nc3ncccn23)cc1	92	96	u	14	97	x	x	x	x	x	x	x
SMILES	RGS16-Gao	RGS4-Gao reg	RGS7-Gao	Avidin fluor	RGS8-Gao	GSH bead fluor	Biotin-avidin	RGS8-Gao single	RGS7-Gao single	RGS16-Gao conf	RGS4-Gao confirm	RGS19-Gao single	others
COc1ccc(NC(=O)CSc2nnc(CNC(=O)COc3ccc(Cl)cc3)o2)c(OC)c1	104	105	106	38	104	14	x	x	x	x	x	x
N#CC1=C(N)Oc2c(ccc3cccnc23)C1c1ccccc1 (stereo unspecified)	104	103	u	6	106	x	x	x	x	x	x	x
CC(=O)N1CC=C2C(C#N)=C(N)C(C#N)(C#N)C(CCc3ccccc3)C2C1 (stereo unspecified)	x	x	x	x	x	43	-2	98	100	101	100	94
COc1ccccc1N1CCN(S(=O)(=O)CC23CCC(CC2=O)C3(C)C)CC1 (stereo unspecified)	14*	23*	17*	0	15*	30	0	99	101	98	96	70
CCSc1nnc(Nc2ccccc2)s1	21*	15*	25*	7	42*	11	-1	101	92	101	96	99
COc1ccc(OC)c(C2=NOC(C(=O)Nc3cccc(C(C)=O)c3)C2)c1 (stereo unspecified)	118	157*[activator]	303*[activator]	413*	99	51	3	93	88	91	93	93
COc1cc(-c2nc(C)c(C(C)=O)n2O)ccc1OCC(=O)Nc1ccc(F)cc1	98	104	98	10	99	18	x	x	x	x	x	x
